# PubChem BioAssay (NCI)
# Compounds without any hit were thinned out: in the full panel of roughly 79,000, 15% have a hit. A number with no mark means an inactive call. Active and inactive are the calls of the source. Cut-off read from the data, not from the text of the source: active = growth inhibition above about 70%; inactive = the rest.
# Test: NCI Yeast Anticancer Drug Screen. Data for the rad18 strain (AID 177)
# Conditions: S. cerevisiae rad18 mutant growth inhibition, stronger effect = higher value
# Method: Growth inhibition of yeast strains with defined genetic alterations is measured as a screen for potential anti-cancer activity. Selected strains with alterations in DNA damage repair or cell cycle control were exposed to compounds and growth inhibition was measured relative to vehicle treated controls. The strain used in this assay is rad18
SMILES,growth inhibition (at 1.2 µM) [%],growth inhibition (at 3.7 µM) [%],growth inhibition (at 11.0 µM),growth inhibition (at 33.0 µM),growth inhibition (at 100.0 µM)
Nc1ccc2c(c1)C(=O)c1cccc(N)c1C2=O,5,39,91% (active),97% (active),93% (active)
Oc1ccc2ccccc2c1C(c1ccc(Cl)cc1)c1c(O)ccc2ccccc12,-30,-8,2%,50%,87% (active)
COc1cc(C2c3cc4c(cc3OC(Nc3ccccc3)C2C)OCO4)cc(OC)c1O (stereo not given),0,-1,-7%,1%,92% (active)
CC[C@@]1(O)C(=O)OCc2c1cc1n(c2=O)Cc2cc3c(N)cccc3nc2-1,-10,-11,-13%,-15%,-23%
CN(C)Cc1cc(N=Nc2ccc(Cl)cc2)cc(CN(C)C)c1O,7,8,25%,15%,34%
Cc1ccc(-n2cc(-c3ccc(Cl)cc3)c(C#N)c2N)cc1,-5,1,4%,6%,41%
CC1=C(C)Cc2c(O)ccc(O)c2C1,0,10,18%,14%,93% (active)
CC1(Cl)CC(O)C2(CC1Br)C1(C)OC1C1OC1(Br)C2(C)C (stereo not given),-15,-7,25%,76% (active),98% (active)
